Holding throughout (details): mRNA level, 48 h; actives raise or lower the signal
Read-out in test [1]: Paternally Expressed 10 (PEG10), PEG10 (gene 23089)
Kind of test: LTEA_HepaRG_PEG10: Life Technologies and Expression Analysis (LTEA) Assay for Paternally Expressed 10 (PEG10) using HepaRG (AID 2283520). Summed up:
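Differentiated HepaRG cells exposed 48 h in serum-free induction medium to eight half-log concentrations topping at 100 uM, 0.5% DMSO, in duplicate. PEG10 mRNA quantified by TaqMan qRT-PCR, normalized to ACTB, GAPDH and POLR2A; bidirectional fit versus DMSO.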

Read-out in test [2]: Nuclear factor NF-kappa-B p105 subunit (Homo sapiens) (UniProt P19838)
Description: LTEA_HepaRG_NFKB1: Life Technologies and Expression Analysis (LTEA) Assay for Nuclear Factor Kappa B Subunit 1 (NFKB1) using HepaRG (AID 2283521). Summed up: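 Human HepaRG cells receive eight half-log concentrations, highest 100 uM, for 48 h. NFKB1 expression is then quantified by qRT-PCR and analysed for up- or down-regulation relative to 0.5% DMSO vehicle.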

Read-out in test [3]: Protein phosphatase 2A (PPP2R4), PTPA (gene 5524)
Kind of test: LTEA_HepaRG_PPP2R4: Life Technologies and Expression Analysis (LTEA) Assay for Protein phosphatase 2A (PPP2R4) using HepaRG (AID 2283522). Summed up: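 Differentiated human HepaRG cells in serum-free induction medium were exposed 48 h to 8 concentrations (top 100 µM, half-log steps, duplicate) in 0.5% DMSO. PPP2R4 mRNA was measured by TaqMan qRT-PCR, normalised to ACTB, GAPDH and POLR2A, and fitted bidirectionally versus DMSO.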

Read-out in test [4]: Phosphatase and tensin (PTEN), PTEN (gene 5728)
Kind of test: LTEA_HepaRG_PTEN: Life Technologies and Expression Analysis (LTEA) Assay for Phosphatase and tensin (PTEN) using HepaRG (AID 2283523). Summed up:
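Read-out is PTEN transcript level by multiplexed TaqMan qRT-PCR after 48 h chemical treatment of human HepaRG cultures in serum-free induction medium. Concentrations spanned 100 uM downward in half-log steps, 0.5% DMSO throughout; activity fitted in both directions against vehicle.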

Read-out in test [5]: solute carrier (SLC22A1), SLC22A1 (gene 6580)
Kind of test: LTEA_HepaRG_SLC22A1: Life Technologies and Expression Analysis (LTEA) Assay for solute carrier (SLC22A1) using HepaRG (AID 2283524). Summed up:
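HepaRG (human liver line), 48 h dosing in serum-free induction medium; 8 conc., half-log down from 100 uM, 0.5% DMSO vehicle, duplicates. Endpoint: SLC22A1 mRNA, qRT-PCR, housekeeping-normalized; gain/loss fit vs DMSO.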

Read-out in test [6]: Pyruvate Dehydrogenase Kinase 4 (PDK4), PDK4 (gene 5166)
Description: LTEA_HepaRG_PDK4: Life Technologies and Expression Analysis (LTEA) Assay for Pyruvate Dehydrogenase Kinase 4 (PDK4) using HepaRG (AID 2283525). Summed up: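 In this multiplexed human HepaRG expression assay, cells are treated 48 h with test chemicals across an eight-point range starting at 100 uM. PDK4 mRNA changes, normalized to ACTB/GAPDH/POLR2A, are fitted in both directions relative to vehicle.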

Read-out in test [7]: NAD(P)H dehydrogenase [quinone] 1 (NQO1), NQO1 (gene 1728)
Kind of test: LTEA_HepaRG_NQO1: Life Technologies and Expression Analysis (LTEA) Assay for NAD(P)H dehydrogenase [quinone] 1 (NQO1) using HepaRG (AID 2283526). Summed up:
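Differentiated human HepaRG cells in serum-free induction medium, dosed in duplicate for 48 h at 8 half-log concentrations up to 100 uM in 0.5% DMSO. NQO1 mRNA by qRT-PCR normalized to ACTB, GAPDH, POLR2A; bidirectional fit versus DMSO baseline.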

Read-out in test [8]: succinate dehydrogenase complex iron sulfur subunit B (SDHB), SDHB (gene 6390)
Description: LTEA_HepaRG_SDHB: Life Technologies and Expression Analysis (LTEA) Assay for succinate dehydrogenase complex iron sulfur subunit B (SDHB) using HepaRG (AID 2283528). Summed up:
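A human HepaRG culture in serum-free induction medium received test chemicals for 48 h over an eight-point range capped at 100 uM. SDHB expression change was quantified by qRT-PCR.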

Read-out in test [9]: Signal transducer and activator of transcription 3 (Homo sapiens) (UniProt P40763)
Description: LTEA_HepaRG_STAT3: Life Technologies and Expression Analysis (LTEA) Assay for Signal transducer and activator of transcription (STAT3) using HepaRG (AID 2283529). A digest of the protocol:
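Read-out is STAT3 mRNA level by qRT-PCR, normalized to three housekeeping genes, in human HepaRG liver cells treated for 48 h. Concentrations ran from 100 uM downward in half-log steps; curves were fitted for gain or loss relative to 0.5% DMSO.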

Read-out in test [10]: solute carrier (SLCO1B1), SLCO1B1 (gene 10599)
Kind of test: LTEA_HepaRG_SLCO1B1: Life Technologies and Expression Analysis (LTEA) Assay for solute carrier (SLCO1B1) using HepaRG (AID 2283530). Summed up: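 Human HepaRG cultures treated for 48 h with an eight-concentration half-log series topping at 100 uM; SLCO1B1 measured by qRT-PCR and fitted bidirectionally relative to DMSO.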

Read-out in test [11]: sulfotransferase 2A1 (SULT2A1), SULT2A1 (gene 6822)
Description: LTEA_HepaRG_SULT2A1: Life Technologies and Expression Analysis (LTEA) Assay for sulfotransferase 2A1 (SULT2A1) using HepaRG (AID 2283531). Summed up:
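Gene-expression endpoint in a human liver cell line: SULT2A1 mRNA change after 48 h chemical treatment, curves fitted in both directions relative to 0.5% DMSO vehicle. Concentrations spanned eight half-log steps from 100 uM.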

Read-out in test [12]: Transforming Growth Factor (TGFA), TGFA (gene 7039)
Description: LTEA_HepaRG_TGFA: Life Technologies and Expression Analysis (LTEA) Assay for Transforming Growth Factor (TGFA) using HepaRG (AID 2283532). Summed up: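 HepaRG (human liver line), 48 h exposure, 8 conc. half-log down from 100 uM, 0.5% DMSO vehicle, duplicates; serum-free induction medium. TGFA mRNA by TaqMan qRT-PCR, ACTB/GAPDH/POLR2A normalization; gain/loss fit vs DMSO.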

Read-out in test [13]: Transforming Growth Factor (TGFB1), TGFB1 (gene 7040)
Kind of test: LTEA_HepaRG_TGFB1: Life Technologies and Expression Analysis (LTEA) Assay for Transforming Growth Factor (TGFB1) Transporter using HepaRG (AID 2283533). Summed up: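 Eight-point concentration-response (max 100 uM, half-log) in HepaRG under serum-free induction conditions, 48 h. TGFB1 mRNA by qRT-PCR, housekeeping-normalized.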

Read-out in test [14]: TIMP1, TIMP1 (gene 7076)
Kind of test: LTEA_HepaRG_TIMP1: Life Technologies and Expression Analysis (LTEA) Assay for TIMP1 using HepaRG (AID 2283534). Summed up: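 TIMP1 induction or repression in HepaRG cells after 48 h chemical exposure (eight concentrations, highest 100 uM), assessed by normalized qRT-PCR with bidirectional fitting to DMSO controls.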

Read-out in test [15]: Tumor necrosis factor receptor 1 (TNFRSF1A), TNFRSF1A (gene 7132)
Kind of test: LTEA_HepaRG_TNFRSF1A: Life Technologies and Expression Analysis (LTEA) Assay for Tumor necrosis factor receptor 1 (TNFRSF1A) using HepaRG (AID 2283535). A digest of the protocol:
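Assay uses 48 h chemical treatment of differentiated HepaRG monolayers, tested in duplicate at eight concentrations from 100 uM downward in 0.5% DMSO. mRNA is normalized to ACTB, GAPDH and POLR2A, with induction or suppression fitted relative to vehicle.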

Read-out in test [16]: Thyroid Hormone Responsive (THRSP), THRSP (gene 7069)
Description: LTEA_HepaRG_THRSP: Life Technologies and Expression Analysis (LTEA) Assay for Thyroid Hormone Responsive (THRSP) using HepaRG (AID 2283536). Summed up: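 mRNA induction or loss relative to 0.5% DMSO vehicle was fitted bidirectionally across an eight-point curve whose highest exposure was 100 uM. Human HepaRG liver cells received chemicals in duplicate over 48 h before RNA extraction.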

Read-out in test [17]: Cellular tumor antigen p53 (Homo sapiens) (UniProt P04637)
Description: LTEA_HepaRG_TP53: Life Technologies and Expression Analysis (LTEA) Assay for Tumor Protein P53 (TP53) using HepaRG (AID 2283537). A digest of the protocol: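 Gain or loss of TP53 mRNA signal is scored relative to 0.5% DMSO after 48 h chemical treatment of HepaRG liver cells, tested in duplicate at eight half-log concentrations up to 100 uM.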

Read-out in test [18]: UDP glucuronosyltransferase (UGT1A1), UGT1A1 (gene 54658)
Description: LTEA_HepaRG_UGT1A1: Life Technologies and Expression Analysis (LTEA) Assay for UDP glucuronosyltransferase (UGT1A1) using HepaRG (AID 2283538). Summed up: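 HepaRG cells, 0.5% DMSO vehicle, 48 h exposure in serum-free induction medium to 8-point half-log series topping at 100 uM, in duplicate. UGT1A1 mRNA by Fluidigm qRT-PCR, normalized to ACTB/GAPDH/POLR2A; bidirectional fit versus DMSO.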

Read-out in test [19]: matrix metalloproteinase-3 (MMP3), MMP3 (gene 4314)
Description: LTEA_HepaRG_MMP3: Life Technologies and Expression Analysis (LTEA) Assay for matrix metalloproteinase-3 (MMP3) using HepaRG (AID 2283519). Summed up:
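HepaRG, human; 48 h dosing, 8 conc. (max 100 uM, half-log), duplicate, 0.5% DMSO. Readout: MMP3 transcript by Fluidigm TaqMan qRT-PCR, ACTB/GAPDH/POLR2A-normalised. Gain or loss fitted vs DMSO.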

Read-out in test [20]: Nuclear factor erythroid 2-related factor 2 (Homo sapiens) (UniProt Q16236)
Kind of test: LTEA_HepaRG_NFE2L2: Life Technologies and Expression Analysis (LTEA) Assay for Nuclear factor erythroid 2-related factor 2 (NFE2L2) Transcription Factor using HepaRG (AID 2283527). A digest of the protocol:
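Transcript level of NFE2L2 is the read-out, measured by microfluidic TaqMan qRT-PCR and normalized to three housekeeping genes. Human HepaRG cultures received test chemical for 48 h at up to 100 uM in half-log steps. Gain or loss of signal is fitted relative to 0.5% DMSO.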

The source of these data is PubChem BioAssay (EPA / NIEHS).

Calls of active or inactive are those of the source. How the source made its calls: active means hit-call score of the fitted dose curve at least 0.9, where 1 is the maximum; inactive means score below 0.9.

Cellular tumor antigen p53 (Homo sapiens), sequence (P04637 whole entry, looked up): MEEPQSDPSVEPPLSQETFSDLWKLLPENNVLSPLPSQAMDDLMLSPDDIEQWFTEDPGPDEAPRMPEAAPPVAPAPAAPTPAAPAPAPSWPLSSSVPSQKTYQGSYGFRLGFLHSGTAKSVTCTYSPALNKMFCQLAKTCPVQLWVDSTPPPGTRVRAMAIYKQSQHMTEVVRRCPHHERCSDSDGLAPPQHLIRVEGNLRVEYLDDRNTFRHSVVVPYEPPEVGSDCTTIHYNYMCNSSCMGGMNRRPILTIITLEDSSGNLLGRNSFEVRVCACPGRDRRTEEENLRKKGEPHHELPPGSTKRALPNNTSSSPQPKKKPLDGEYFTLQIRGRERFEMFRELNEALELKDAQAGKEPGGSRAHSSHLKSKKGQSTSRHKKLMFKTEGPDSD
Nuclear factor NF-kappa-B p105 subunit (Homo sapiens), sequence (P19838 whole entry, looked up): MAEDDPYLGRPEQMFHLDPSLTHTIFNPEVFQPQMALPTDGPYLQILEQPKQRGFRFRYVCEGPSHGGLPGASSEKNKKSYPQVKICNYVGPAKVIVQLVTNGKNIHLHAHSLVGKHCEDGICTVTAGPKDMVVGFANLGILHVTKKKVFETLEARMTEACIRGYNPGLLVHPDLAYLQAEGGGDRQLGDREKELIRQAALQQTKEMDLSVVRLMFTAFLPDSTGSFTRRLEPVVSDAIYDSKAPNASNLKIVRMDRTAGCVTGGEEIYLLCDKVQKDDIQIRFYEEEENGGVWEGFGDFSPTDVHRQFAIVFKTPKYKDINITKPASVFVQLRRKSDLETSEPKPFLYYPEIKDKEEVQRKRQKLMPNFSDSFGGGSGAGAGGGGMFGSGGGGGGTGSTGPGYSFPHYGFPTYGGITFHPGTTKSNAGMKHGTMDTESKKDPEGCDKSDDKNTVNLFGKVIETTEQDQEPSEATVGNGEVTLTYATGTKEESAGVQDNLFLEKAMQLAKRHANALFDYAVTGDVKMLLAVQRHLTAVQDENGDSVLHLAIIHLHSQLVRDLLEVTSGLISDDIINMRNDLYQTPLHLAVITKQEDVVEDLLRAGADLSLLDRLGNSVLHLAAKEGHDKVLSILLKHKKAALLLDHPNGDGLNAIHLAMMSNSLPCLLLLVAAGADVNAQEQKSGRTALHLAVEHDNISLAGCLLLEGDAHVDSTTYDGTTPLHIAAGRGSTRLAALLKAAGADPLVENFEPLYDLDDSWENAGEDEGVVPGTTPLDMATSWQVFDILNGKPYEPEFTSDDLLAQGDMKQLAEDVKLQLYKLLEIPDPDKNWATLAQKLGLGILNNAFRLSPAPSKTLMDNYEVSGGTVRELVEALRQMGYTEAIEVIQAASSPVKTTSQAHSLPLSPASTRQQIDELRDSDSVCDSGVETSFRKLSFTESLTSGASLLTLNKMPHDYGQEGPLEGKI
Signal transducer and activator of transcription 3 (Homo sapiens), sequence (P40763 whole entry, looked up): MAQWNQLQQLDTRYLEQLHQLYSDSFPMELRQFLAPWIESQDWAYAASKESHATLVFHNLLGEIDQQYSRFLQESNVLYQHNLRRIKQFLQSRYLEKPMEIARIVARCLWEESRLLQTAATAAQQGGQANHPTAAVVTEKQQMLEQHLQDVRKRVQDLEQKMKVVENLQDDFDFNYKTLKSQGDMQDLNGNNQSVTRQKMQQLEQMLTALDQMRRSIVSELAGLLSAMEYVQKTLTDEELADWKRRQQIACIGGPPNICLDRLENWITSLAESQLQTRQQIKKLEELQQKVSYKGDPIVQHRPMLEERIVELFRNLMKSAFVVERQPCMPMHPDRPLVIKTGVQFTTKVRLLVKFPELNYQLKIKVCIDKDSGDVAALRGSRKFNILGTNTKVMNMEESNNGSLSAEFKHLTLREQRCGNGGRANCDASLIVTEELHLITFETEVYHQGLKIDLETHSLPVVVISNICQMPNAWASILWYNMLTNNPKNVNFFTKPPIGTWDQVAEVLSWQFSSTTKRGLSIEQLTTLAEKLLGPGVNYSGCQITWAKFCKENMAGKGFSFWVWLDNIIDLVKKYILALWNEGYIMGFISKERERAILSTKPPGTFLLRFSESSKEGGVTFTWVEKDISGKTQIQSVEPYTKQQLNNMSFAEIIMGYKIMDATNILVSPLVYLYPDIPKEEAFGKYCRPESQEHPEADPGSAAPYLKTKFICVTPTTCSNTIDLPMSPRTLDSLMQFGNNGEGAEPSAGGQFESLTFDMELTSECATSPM
Nuclear factor erythroid 2-related factor 2 (Homo sapiens), sequence (Q16236 whole entry, looked up): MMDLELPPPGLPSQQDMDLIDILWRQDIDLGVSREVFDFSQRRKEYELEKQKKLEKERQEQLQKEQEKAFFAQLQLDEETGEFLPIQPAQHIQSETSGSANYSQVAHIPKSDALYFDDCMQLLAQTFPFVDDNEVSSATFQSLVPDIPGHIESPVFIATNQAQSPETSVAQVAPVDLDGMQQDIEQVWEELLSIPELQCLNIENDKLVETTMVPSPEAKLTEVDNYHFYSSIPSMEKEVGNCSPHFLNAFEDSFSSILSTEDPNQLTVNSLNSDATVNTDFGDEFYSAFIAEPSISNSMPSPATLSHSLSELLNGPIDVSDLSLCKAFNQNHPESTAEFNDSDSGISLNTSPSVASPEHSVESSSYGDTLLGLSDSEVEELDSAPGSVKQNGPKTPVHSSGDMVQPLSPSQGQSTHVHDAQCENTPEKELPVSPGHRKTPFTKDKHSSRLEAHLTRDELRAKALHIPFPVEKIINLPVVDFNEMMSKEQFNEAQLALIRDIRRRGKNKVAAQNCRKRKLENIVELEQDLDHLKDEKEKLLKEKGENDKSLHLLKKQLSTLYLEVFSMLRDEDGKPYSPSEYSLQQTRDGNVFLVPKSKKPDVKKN

With `O=C(c1ccc(O)cc1O)c1ccc(O)cc1O`, the result in [1], in test [2], in test [3], in test [4], in test [5] and in test [6] was inactive. In addition, the compound was called inactive in test [7], in test [8], in test [9], in test [10], in test [11] and in [12]. Moreover, the compound was called inactive in test [13], in test [14], in test [15], in [16], in test [17] and in test [18].

In the case of `O=C(c1ccccc1)C1CCCCC1`, the compound was classed as inactive in test [1], in test [2], in test [3], in [4], in test [5] and in test [6]. For the same compound, the compound was called inactive in test [7], in test [8], in [9], in [10], in test [11] and in test [12]. Further, the call in [13], in [14], in [15], in [16], in [17] and in test [18] was inactive.

Consider `CC(C)CCCCCCc1ccc(O)cc1`, for which the compound was called inactive in test [1], in [2], in [3], in [4], in test [5] and in [6]. Also, the call in [7], in test [8], in test [9], in test [10], in test [11] and in test [12] was inactive. Also, the call in [13], in test [14], in test [15], in [16], in test [17] and in [18] was inactive.

For `CC(C)(C)[C@@H](O)[C@@H](Cc1ccc(Cl)cc1)n1cncn1`, the call in test [1], in test [2], in test [3], in test [4], in test [5] and in test [6] was inactive. Moreover, the compound was called inactive in test [7], in test [8], in test [9], in test [11], in test [12] and in test [13]. Also, the call in test [14], in test [15] and in test [17] was inactive. Besides, the AC50 – broadly, the midpoint of the concentration-response curve, whichever way the signal moves – in [16] was 32.7 µM (active); in test [18], 6.98 µM (active).

On to `C=CCOC(Cn1ccnc1)c1ccc(Cl)cc1Cl` (configuration not stated), for which the AC50 in test [19] was 75.2 µM (active); in test [1], 28.4 µM (active); in test [3] it was 87.5 µM (active); in test [6], 29 µM (active); in [7], 50 µM (active); in test [20] it was 21.8 µM (active). Further, the AC50 in test [10] was 35 µM (active); in test [11], 36.4 µM (active); in test [12] it was 50 µM (active); in test [15], 77.8 µM (active); in test [16], 36.2 µM (active); in test [17] it was 12.2 µM (active). Further, the AC50 in test [18] is 77.5 µM (active). The result in test [4], in test [8], in [9], in test [13] and in [14] was inactive.

On to `Cc1nn(C)c(Oc2ccccc2)c1C=NOCc1ccc(C(=O)OC(C)(C)C)cc1`, for which the AC50 in [19] is 34.4 µM (active); in test [1], 1.15 µM (active); in test [3] it was 5.33 µM (active); in test [20], 33 µM (active); in [10], 23.2 µM (active); in test [11], 42.4 µM (active). Also, the AC50 is 12.2 µM (active) in test [12]; 63.2 µM (active) in [13]; 6.47 µM (active) in [14]; 3.57 µM (active) in test [16]; 6.96 µM (active) in [17]; 2.29 µM (active) in test [18]. In addition, the compound was classed as inactive in test [4], in test [6], in test [7], in test [8], in test [9] and in test [15].
